From PubChem BioAssay AID652062 (Broad Institute, 2013) come the findings set out here.

Out of some 1,400 compounds screened, about 1,100 (79%) were called active.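 Rule for the calls: active = fitted half-maximal concentration of a falling signal no higher than twice the top valid dose in every test run; inconclusive = runs disagree, or flat partial inhibition, or poor fit; inactive = every run inactive: flat, wrong direction, or potency beyond limit.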 The set was probably picked from earlier hits. These entries were drawn from the full list. Entries with a potency or affinity are not part of this list.

The assay is described as follows: inhibitors of clade B AD8 Env fusion, dose response, cell-based, cherry-pick (AID 652062). To be noted: HeLa-AD8 Env / CEM-CCR5 cell fusion, luciferase; at 35 µM (top of the series) unless noted.
For `C[C@H]1CN([C@@H](C)CO)S(=O)(=O)c2ccc(-c3cccc(F)c3)cc2O[C@H]1CN(C)S(=O)(=O)c1ccccc1`, the activity change, negative = inhibition is -18.9%. Next, `CCOC(=O)C(C)Oc1cccc2c(=O)n(CC(=O)NCCc3ccc(OC)c(OC)c3)ccc12` (configuration not stated): 3.5%; `CC(C)(C)c1ccc(-n2ncc3c2CCCC3NC(=O)CN2CCCC2=O)cc1` (configuration not stated): -53.4%; `c1ccc(CSc2nnc([C@@H]3CCCN3)o2)cc1`: 25%. Next, `Cc1ccccc1S(=O)(=O)NC(=O)C1(C)CCN1C(=O)CCc1ccc(Cl)cc1Cl` (configuration not stated): -6.19%. Then `CNC[C@H]1Oc2c(NC(=O)Nc3ccc(C(F)(F)F)cc3)cccc2C(=O)N([C@@H](C)CO)C[C@H]1C`, with 50.6%; and `C[C@H](CO)N1C[C@H](C)[C@H](CN(C)Cc2ccccc2)Oc2c(NC(=O)Nc3ccc4c(c3)OCO4)cccc2C1=O`, with 19.6% [at 16 µM].

With `CC(C)CC#Cc1ccc2c(c1)O[C@@H](CN(C)C(=O)C1CCCCC1)[C@H](C)CN([C@@H](C)CO)S2(=O)=O`, the activity change, negative = inhibition was -88.1%.

Consider `CCOc1ccc2c(c1)-c1c(ssc1=S)C(C)(C)N2C(=O)c1ccco1`, for which the activity change, negative = inhibition was -10.3%. Next, `COc1cc(OC)cc(C(=O)N[C@H](C(=O)NCCc2c[nH]c3ccccc23)C(C)C)c1`: -23.6%. Next, `C[C@@H]1CN([C@@H](C)CO)C(=O)c2cccc(NS(=O)(=O)c3ccc(F)cc3)c2O[C@@H]1CN(C)Cc1ccc(-c2ccccc2)cc1`: 44.3% [at 16 µM]. For the molecule `C[C@H]1CN([C@@H](C)CO)C(=O)Cc2cc(N(C)C)ccc2O[C@H]1CN(C)Cc1ccc(Cl)c(Cl)c1`, the activity change, negative = inhibition is 15.3%. Then `C[C@H]1CN([C@@H](C)CO)C(=O)c2cc(NS(C)(=O)=O)ccc2O[C@@H]1CN(C)Cc1ccc(Cl)c(Cl)c1`, with 37.5%; and `Cn1cc(S(=O)(=O)N2CCOCC2)cc1C(=O)Nc1cccc(Cl)c1`, with -9.96%; and `COc1ccc(-c2nn(C)c(=O)c3ccccc23)cc1NC(=O)Cn1nc(C)c2ccccc2c1=O`, with 6.7%. Next, `Cc1cc(C(C)(C)C)oc1C(=O)N(CC(=O)NC1CCCC1)Cc1ccc(Cl)cc1`: -9.64%. For `Cc1ccccc1-n1c(=O)c2ccccc2n2cnnc12`, the activity change, negative = inhibition came to 40.3%. Then `CCOC(=O)C1CCN(C(=O)c2ccc3c(c2)C(=O)N(c2ccccc2C)C3=O)CC1`, with 68.2%.

Consider `CCN(CC)CCN(C(=O)c1cc(Cl)sc1Cl)c1nc2cc3c(cc2s1)OCO3`, for which the activity change, negative = inhibition came out at 54.2%. Then `O=C(NCC[C@@H]1CC[C@@H](NS(=O)(=O)c2ccccc2F)[C@@H](CO)O1)c1ccc(F)cc1`, with 36%. Next, `Cc1nc2sc(C(c3ccco3)N3CCC(Cc4ccccc4)CC3)c(O)n2n1` (configuration not stated): 111%; `O=C(CNC(=O)c1cccc(-n2cccc2)c1)Nc1ccccc1Br`: 4.51%.
